Data on five compounds can be found in PubChem BioAssay.

Each structure is given as a SMILES string. Results filed as inconclusive are left out. Activity calls are given as the source filed them.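 The calls were made as follows, unless noted: active = binding below the plate cutoff, the plate median minus 3 SD, with a reading above zero; inconclusive = below the plate cutoff but reading exactly zero; inactive = the rest.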

Assay [1] in a line: rapamycin-like changes in RPL19A-GFP expression – cell-based, S. cerevisiae, multiplex flow cytometry, primary screen (AID 1862; in the data active = percent of DMSO control GFP below about 86%;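 also: lower values mimic rapamycin by blocking the RPL19A rise seen in DMSO cells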). The settings on record: S. cerevisiae RPL19A-GFP strain, flow cytometry fluorescence, 3 h; at 10 µM; stronger effect = lower value.
Assay [2] can be described thus: TOR pathway GLN3 branch reporter MEP2-GFP changes – S. cerevisiae, multiplex flow cytometry, primary screen (AID 1867;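 active = GFP response, as percent of the DMSO control, above the screen-wide mean plus 3 SD, about 139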;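 also: median GFP channel fluorescence of barcode-gated MEP2-GFP cells measured by flow cytometry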). The settings on record: S. cerevisiae MEP2-GFP strain, 3 h, at 10 µM, stronger effect = higher value, 100% means same as DMSO wells. In general terms: Flow cytometry measures light scatter and fluorescence of single cells or particles in a stream.
Assay [3] in a line: TOR pathway RTG branch CIT2 reporter changes – S. cerevisiae, GFP fusion, multiplex flow cytometry, primary screen (AID 1870;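 active = percent response above a set limit, the screen-wide mean plus 3 SD, cut at about 130% in these data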;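 also: barcoded CIT2-GFP strain pooled with four other GFP strains with rapamycin as positive control; median GFP fluorescence per well over plate mean of DMSO wells so 100% = DMSO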). The settings on record: S. cerevisiae CIT2-GFP expression, 3 h, at 10 µM, stronger effect = higher value.
A short description of assay [4]: TOR pathway LAP4-GFP level changes – S. cerevisiae, multiplex flow cytometry, primary screen (AID 1873;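 active = GFP signal, as percent of the solvent control, above the screen mean plus 3 SD, about 149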). As to conditions: S. cerevisiae LAP4-GFP expression, 3 h, at 10 µM, stronger effect = higher value.
Assay [5] is described as follows: yeast AGP1-GFP level changes, GLN3 branch – cell-based, multiplex flow cytometry, S. cerevisiae, primary screen (AID 1887;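 active = GFP signal above the screen-wide mean plus 3 SD, that is over about 124.5% of the solvent control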;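 also: AGP1-GFP fusion strain of S. cerevisiae within a five-strain barcoded multiplex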). As to conditions: 3 h, at 10 µM, stronger effect = higher value.
The nature of assay [6]: reduced mouse 2C T cell binding to pMHC/ICAM-1 vesicles – MLPCN validation set, flow cytometry, LFA-1/ICAM-1 modulator project, pilot screen (AID 2523;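 active = response below a set limit, under 55% cells CD8-positive and vesicle-bound, and CD8 cells' 90th-percentile brightness under 279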;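 as to vesicle binding response: mean PE anti-B7-1 fluorescence of CD8+ cells relative to row control; 100% = QL9-loaded vesicles with DMSO vehicle in the same plate row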). As to conditions: 2C mouse CD8+ T cells, at 7 µM, stronger effect = lower value; double positive events: measured here: CD8+/vesicle+ event percentage.
Assay [7] concerns the target Integrin beta-1 (Homo sapiens) + Integrin alpha-4 (Homo sapiens) (UniProt P13612+P05556). Put plainly: alpha4beta1 integrin LIBS antibody binding reduction – U937 cells, HUTS-21 mAb, flow cytometry, validation set, VLA-4 allosteric modulator project, pilot screen (AID 2674;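 active = inhibition above 50%, about 3 SD of the validation set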;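 also: antibody binding induced by the VLA-4 ligand LDV present at three times its Kd; 0% = LDV ligand with antibody and no compound and 100% = antibody without LDV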). As to conditions: HUTS-21 LIBS mAb binding, at 6.7 µM, stronger effect = higher value, binding induced by LDV ligand.

The nature of assay [8]: calorie-restriction mimetic ROS inhibitors, yeast – validation compound set, pilot screen (AID 2706;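 active = superoxide response below 65% of plate, a cut near 3 SD across the whole screen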;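 also: yeast exposed to compound for one week at 30 degrees C before staining; 100% = mean of all compound wells on the same plate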). The settings on record: S. cerevisiae aging, superoxide DHE fluorescence; at 10 µM, stronger effect = lower value.
For assay [9], the target named is Beta-adrenergic receptor kinase 1 (Homo sapiens) (UniProt P25098). Put plainly: GRK2 binders displacing RNA aptamer, biochemical, validation, human GRK2, bead flow cytometry (AID 488806;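 active = aptamer binding inhibition above 30%, about 3 SD of noise from non-fluorescent compounds; inactive = inhibition at or below 30%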). As to conditions: bead-bound GRK2, FAM-aptamer displacement, at 10 µM, stronger effect = higher value.
Sequence of Beta-adrenergic receptor kinase 1 (Homo sapiens) (P25098 whole entry, looked up): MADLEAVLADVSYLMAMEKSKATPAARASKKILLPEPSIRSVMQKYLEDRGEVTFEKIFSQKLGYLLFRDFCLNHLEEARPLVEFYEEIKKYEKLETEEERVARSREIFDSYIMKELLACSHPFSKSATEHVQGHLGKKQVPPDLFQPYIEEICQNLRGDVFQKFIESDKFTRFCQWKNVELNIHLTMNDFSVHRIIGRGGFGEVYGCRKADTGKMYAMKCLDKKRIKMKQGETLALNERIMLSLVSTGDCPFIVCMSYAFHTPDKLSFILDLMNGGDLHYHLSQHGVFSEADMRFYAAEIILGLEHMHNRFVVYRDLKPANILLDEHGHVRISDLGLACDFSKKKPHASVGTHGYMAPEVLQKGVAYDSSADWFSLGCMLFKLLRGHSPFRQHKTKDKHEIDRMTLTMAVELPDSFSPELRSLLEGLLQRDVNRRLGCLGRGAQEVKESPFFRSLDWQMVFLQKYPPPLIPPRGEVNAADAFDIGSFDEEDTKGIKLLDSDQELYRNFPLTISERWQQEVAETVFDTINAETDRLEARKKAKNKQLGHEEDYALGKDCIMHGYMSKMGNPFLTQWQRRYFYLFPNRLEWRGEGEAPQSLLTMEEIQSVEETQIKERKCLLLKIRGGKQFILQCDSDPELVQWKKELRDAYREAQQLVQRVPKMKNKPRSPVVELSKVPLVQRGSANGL
Assay [10] has as its target AP-2 complex subunit beta (Homo sapiens) (UniProt P63010). The experiment in a line: beta-arrestin/AP2 interaction blockers – biochemical, validation set, GST-AP2 beads, flow cytometry, pilot screen (AID 504541;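 active = inhibition above 54%, about 3 SD of non-fluorescent compounds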;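 also: AP2 carries R879A mutation and is captured from E. coli lysate; bead-bound FITC arrestin peptide fluorescence measuring arrestin peptide binding to AP2; 0% = DMSO wells and 100% = excess unlabeled arrestin peptide control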). The settings on record: FITC arrestin peptide, at 10 µM, stronger effect = higher value, AP2 beta2 appendage fragment, R879A mutant.
The nature of assay [11]: cytosolic pH regulators acting via V-ATPase – S. cerevisiae, pHLuorin, HTS validation (AID 504600; in the data active = response above about 15%;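 also: plate controls were DMSO for no effect and reference compound for full effect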). The settings on record: V-ATPase proton transport, at 10 µM, stronger effect = higher value.
Assay [12] relates to anti-desmoglein-3 scFv antibody binding to human DSG3. The experiment in a line: blockers of pathogenic pemphigus antibody–desmoglein-3 binding – biochemical, validation compound set, bead-based, flow cytometry, pilot screen (AID 588368).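 Also: signal is the median channel fluorescence of bead-bound GFP antibody.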 The settings on record: Protein G beads, DSG3-Fc, scFv-GFP binding, at 10 µM, stronger effect = lower value.
A short description of assay [13]: Nile Red efflux blockade in pump-expressing yeast – validation compound set, multiplex, phenotypic, pilot screen (AID 588506;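 active = efflux inhibition above 0.42, the validation set average plus 4 SD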;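 also: Nile Red retained in cells so higher fluorescence means more efflux inhibition; 0 = negative control wells and 1 = enniatin B 25 µM full block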). The settings on record: S. cerevisiae pump-expressing triplex, Nile Red efflux flow cytometry; at 10 µM; stronger effect = higher value; the pumps come from Candida albicans.
The target in assay [14] is ATP-binding cassette sub-family B member 6 (Homo sapiens) (UniProt Q9NP58). Put plainly: blockers of ABCB6-driven porphyrin uptake – K562-ABCB6 cells, flow cytometry, validation set, pilot screen (AID 588550;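 active = inhibition above the screen-wide mean plus 3 SD, about 51%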;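 also: 0% = DMSO wells and 100% = benzethonium chloride 70 µM positive control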). As to conditions: K562-ABCB6 porphyrin accumulation, 1 h, at 10 µM, stronger effect = higher value.
Sequence of ATP-binding cassette sub-family B member 6 (Homo sapiens) (Q9NP58 whole entry, looked up): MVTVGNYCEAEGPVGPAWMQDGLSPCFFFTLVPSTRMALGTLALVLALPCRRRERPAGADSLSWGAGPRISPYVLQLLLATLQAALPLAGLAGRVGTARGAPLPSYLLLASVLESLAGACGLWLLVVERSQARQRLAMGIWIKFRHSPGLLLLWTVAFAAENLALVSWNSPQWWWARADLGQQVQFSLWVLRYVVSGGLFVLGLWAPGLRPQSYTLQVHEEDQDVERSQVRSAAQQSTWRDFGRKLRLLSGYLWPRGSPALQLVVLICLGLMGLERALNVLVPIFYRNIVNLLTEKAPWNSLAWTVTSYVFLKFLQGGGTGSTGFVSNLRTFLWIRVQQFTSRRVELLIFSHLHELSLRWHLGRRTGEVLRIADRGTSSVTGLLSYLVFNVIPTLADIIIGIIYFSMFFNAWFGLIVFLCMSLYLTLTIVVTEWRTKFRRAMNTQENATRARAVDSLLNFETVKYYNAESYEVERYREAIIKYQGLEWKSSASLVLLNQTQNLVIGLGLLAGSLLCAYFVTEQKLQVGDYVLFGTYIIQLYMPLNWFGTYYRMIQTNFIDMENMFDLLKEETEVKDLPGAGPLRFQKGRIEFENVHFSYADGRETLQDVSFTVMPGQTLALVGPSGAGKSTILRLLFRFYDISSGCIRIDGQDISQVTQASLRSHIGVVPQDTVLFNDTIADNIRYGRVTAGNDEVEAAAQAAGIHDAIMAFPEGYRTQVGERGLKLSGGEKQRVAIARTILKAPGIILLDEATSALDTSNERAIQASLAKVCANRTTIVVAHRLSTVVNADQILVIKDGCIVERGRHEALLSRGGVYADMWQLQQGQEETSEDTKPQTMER
Assay [15] is described as follows: AML differentiation inducers, ER-HoxA9 marrow cells – cell-based, GFP/MAC1 double positive, flow cytometry, validation set, primary screen (AID 588685;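 active = differentiation response of at least 50%, scaled between solvent and reference control, from cells with both markers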;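 also: compound exposure lasts four days before antibody staining and flow analysis; 0% = DMSO wells and 100% = 5 µM fulvestrant positive control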). As to conditions: stronger effect = higher value, normalized: vehicle 0, fulvestrant 100.

Sequence of Integrin beta-1 (Homo sapiens) + Integrin alpha-4 (Homo sapiens) (P05556 whole entry, looked up): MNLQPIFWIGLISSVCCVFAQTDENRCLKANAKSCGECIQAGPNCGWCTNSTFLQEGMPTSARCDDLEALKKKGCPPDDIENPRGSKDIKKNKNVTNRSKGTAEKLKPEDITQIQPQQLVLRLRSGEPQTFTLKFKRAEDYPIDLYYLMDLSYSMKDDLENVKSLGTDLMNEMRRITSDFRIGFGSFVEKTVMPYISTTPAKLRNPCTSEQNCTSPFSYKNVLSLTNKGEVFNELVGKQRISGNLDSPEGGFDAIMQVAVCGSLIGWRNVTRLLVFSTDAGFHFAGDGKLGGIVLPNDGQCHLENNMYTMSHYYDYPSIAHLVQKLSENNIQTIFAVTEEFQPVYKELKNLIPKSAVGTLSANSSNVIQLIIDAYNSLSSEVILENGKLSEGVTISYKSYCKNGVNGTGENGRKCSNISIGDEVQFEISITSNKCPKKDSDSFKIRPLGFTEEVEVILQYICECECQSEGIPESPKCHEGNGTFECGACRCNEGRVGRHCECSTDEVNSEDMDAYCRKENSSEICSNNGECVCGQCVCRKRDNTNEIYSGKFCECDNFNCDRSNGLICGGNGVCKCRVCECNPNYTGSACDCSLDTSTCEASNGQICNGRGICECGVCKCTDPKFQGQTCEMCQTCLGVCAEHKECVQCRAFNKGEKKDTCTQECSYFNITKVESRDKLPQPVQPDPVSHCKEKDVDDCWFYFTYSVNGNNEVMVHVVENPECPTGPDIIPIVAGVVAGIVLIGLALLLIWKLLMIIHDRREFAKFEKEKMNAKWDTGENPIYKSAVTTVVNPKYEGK
Sequence of Integrin beta-1 (Homo sapiens) + Integrin alpha-4 (Homo sapiens) (P13612 whole entry, looked up): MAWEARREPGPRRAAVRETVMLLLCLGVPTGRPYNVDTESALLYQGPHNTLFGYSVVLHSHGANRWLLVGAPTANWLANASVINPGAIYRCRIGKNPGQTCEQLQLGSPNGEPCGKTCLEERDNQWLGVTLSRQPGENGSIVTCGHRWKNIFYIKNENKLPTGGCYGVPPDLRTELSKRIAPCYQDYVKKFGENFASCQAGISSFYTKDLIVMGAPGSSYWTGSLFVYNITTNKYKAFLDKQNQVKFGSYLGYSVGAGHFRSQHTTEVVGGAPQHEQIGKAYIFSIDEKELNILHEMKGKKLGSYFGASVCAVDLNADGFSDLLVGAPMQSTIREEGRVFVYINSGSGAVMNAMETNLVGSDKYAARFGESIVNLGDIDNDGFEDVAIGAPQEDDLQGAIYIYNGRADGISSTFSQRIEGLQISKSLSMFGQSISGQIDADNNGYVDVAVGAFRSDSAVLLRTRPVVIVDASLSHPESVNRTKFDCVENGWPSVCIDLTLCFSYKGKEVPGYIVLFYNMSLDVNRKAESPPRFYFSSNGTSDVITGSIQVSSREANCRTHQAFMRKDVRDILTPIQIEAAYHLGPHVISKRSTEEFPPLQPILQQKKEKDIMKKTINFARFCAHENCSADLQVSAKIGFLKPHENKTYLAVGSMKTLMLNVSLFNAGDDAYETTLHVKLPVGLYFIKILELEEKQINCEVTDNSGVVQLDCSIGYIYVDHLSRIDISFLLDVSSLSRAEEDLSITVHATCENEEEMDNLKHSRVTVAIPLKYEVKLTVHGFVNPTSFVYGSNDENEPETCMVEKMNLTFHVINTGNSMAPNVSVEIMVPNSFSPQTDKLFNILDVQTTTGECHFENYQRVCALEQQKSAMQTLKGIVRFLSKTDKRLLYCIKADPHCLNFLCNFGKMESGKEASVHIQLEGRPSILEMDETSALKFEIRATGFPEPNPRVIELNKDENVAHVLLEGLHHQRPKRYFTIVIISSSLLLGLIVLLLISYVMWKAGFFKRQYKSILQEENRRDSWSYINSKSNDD
Sequence of AP-2 complex subunit beta (Homo sapiens) (P63010 whole entry, looked up, the tested form may be a part, one chain of several): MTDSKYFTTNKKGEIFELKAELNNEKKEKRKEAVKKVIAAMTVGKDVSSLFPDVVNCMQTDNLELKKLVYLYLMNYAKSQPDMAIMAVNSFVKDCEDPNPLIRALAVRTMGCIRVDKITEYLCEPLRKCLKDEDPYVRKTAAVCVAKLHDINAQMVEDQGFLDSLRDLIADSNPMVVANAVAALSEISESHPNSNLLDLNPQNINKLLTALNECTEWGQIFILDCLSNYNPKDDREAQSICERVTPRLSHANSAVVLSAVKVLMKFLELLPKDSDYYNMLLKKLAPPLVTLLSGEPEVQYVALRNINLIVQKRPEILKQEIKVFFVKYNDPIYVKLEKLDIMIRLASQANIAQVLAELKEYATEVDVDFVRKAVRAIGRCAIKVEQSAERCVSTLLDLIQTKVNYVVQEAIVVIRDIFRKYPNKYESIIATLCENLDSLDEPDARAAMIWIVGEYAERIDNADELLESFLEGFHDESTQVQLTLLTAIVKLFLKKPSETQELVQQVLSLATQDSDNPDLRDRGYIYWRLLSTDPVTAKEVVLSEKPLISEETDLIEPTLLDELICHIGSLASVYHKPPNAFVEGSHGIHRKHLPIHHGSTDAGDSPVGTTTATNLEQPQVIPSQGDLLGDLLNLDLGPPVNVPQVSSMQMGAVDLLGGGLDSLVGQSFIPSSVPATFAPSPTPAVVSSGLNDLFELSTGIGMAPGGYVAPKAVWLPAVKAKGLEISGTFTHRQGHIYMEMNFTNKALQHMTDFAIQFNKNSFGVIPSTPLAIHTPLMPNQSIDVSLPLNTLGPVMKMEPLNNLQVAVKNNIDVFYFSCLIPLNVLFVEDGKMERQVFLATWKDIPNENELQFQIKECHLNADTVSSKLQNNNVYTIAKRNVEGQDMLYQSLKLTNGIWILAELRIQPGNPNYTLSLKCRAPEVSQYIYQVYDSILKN

Turning to `CC(=O)Oc1cc(C(C)C)c(OCCN(C)C)cc1C`, in [1], the percent of DMSO control GFP is 103% (inactive). Moreover, the GFP response vs DMSO in assay [2] was 104% (inactive); in [4], 97.4% (inactive). The percent response of DMSO control in assay [3] is 94.9% (inactive). In addition, in assay [5], the GFP response, % of DMSO was 99.9% (inactive). This compound also had a double positive events in assay [6] of 52.8%. Moreover, the vesicle binding response in [6] is 152% (inactive). Further, the inhibition (as a rule, the drop in the measured response relative to a control, in per cent) in [7] is -0.24% (inactive); in assay [10], -9.83% (inactive); in [14] it was 10% (inactive). In assay [8], the superoxide response (% of plate) is 106% (inactive). In [9], the aptamer binding inhibition was 6% (inactive). Further, the response in [11] was 8.27% (inactive). Also, in [12], the binding (% of control) is 95.2% (inactive). The efflux inhibition (fraction of control) in assay [13] was 0.1 (inactive). In addition, the differentiation response in assay [15] was 19.2% (inactive).
For the compound `Cc1cnc(C(=O)N2CCCC(C(=O)c3ccc(Cl)cc3C)C2)cn1` (stereo not given), in assay [1], the percent of DMSO control GFP is 104% (inactive). Further, the GFP response vs DMSO in [2] was 99.9% (inactive); in [4], 96.4% (inactive). The percent response of DMSO control in assay [3] was 105% (inactive). In addition, the GFP response, % of DMSO in assay [5] is 101% (inactive). The compound also displayed a double positive events in assay [6] of 50%. Moreover, the vesicle binding response in assay [6] is 175% (inactive). The figures for the inhibition in assay [7], in assay [10] and in assay [14] were -2.11% (inactive), 21.9% (inactive) and -25% (inactive), respectively. Moreover, the superoxide response (% of plate) in assay [8] was 109% (inactive). Further, the aptamer binding inhibition in [9] is 2% (inactive). Further, the response in assay [11] is 2.89% (inactive). The binding (% of control) in assay [12] is 101% (inactive). In addition, the efflux inhibition (fraction of control) in [13] was 0.18 (inactive). For the same compound, the differentiation response in assay [15] was -18% (inactive).
Regarding `CC(O)Cn1cnc2c1c(=O)n(C)c(=O)n2C` (stereo not given), the percent of DMSO control GFP in [1] was 95.1% (inactive). For the same compound, the GFP response vs DMSO in assay [2] is 93.8% (inactive); in assay [4], 94.3% (inactive). Further, the percent response of DMSO control in [3] was 111% (inactive). Further, the GFP response, % of DMSO in assay [5] is 98.7% (inactive). The compound further registered a double positive events in [6] of 50%. In [6], the vesicle binding response is 150% (inactive). The inhibition in assay [7] is 4.42% (inactive); in assay [10] it was -14.4% (inactive); in [14] it was 4% (inactive). Further, the superoxide response (% of plate) in [8] is 105% (inactive). In addition, the aptamer binding inhibition in [9] is 0% (inactive). Further, in assay [11], the response is 0.41% (inactive). In addition, the binding (% of control) in assay [12] was 101% (inactive). The efflux inhibition (fraction of control) in [13] is -0.24 (inactive). In addition, in assay [15], the differentiation response was -14.7% (inactive).
With `COc1ccc(-c2[nH]ncc2C=O)cc1OC`, the percent of DMSO control GFP in assay [1] was 99.3% (inactive). The figures for the GFP response vs DMSO in assay [2] and in [4] were 96.9% (inactive) and 91.3% (inactive), respectively. Besides, the percent response of DMSO control in [3] is 106% (inactive). The GFP response, % of DMSO in assay [5] was 95.8% (inactive). In addition, the double positive events in assay [6] turned out to be 52%. The vesicle binding response in [6] was 201% (inactive). For the same compound, the inhibition was -1.17% (inactive) in [7], 11.3% (inactive) in assay [10] and 8% (inactive) in [14]. In addition, in assay [8], the superoxide response (% of plate) is 93.7% (inactive). The aptamer binding inhibition in assay [9] was 2% (inactive). For the same compound, in [11], the response is 3.37% (inactive). Further, the binding (% of control) in [12] was 101% (inactive). Further, the efflux inhibition (fraction of control) in assay [13] is -0.12 (inactive). Further, in [15], the differentiation response is -11.5% (inactive).
Regarding `CC1(C)OC2OC(C(=O)N/N=C/c3ccccc3F)C3OC(C)(C)OC3C2O1` (stereo not given), the percent of DMSO control GFP in assay [1] was 100% (inactive). For the same compound, the GFP response vs DMSO in assay [2] was 106% (inactive); in [4] it was 101% (inactive). Also, in [3], the percent response of DMSO control was 97.9% (inactive). Further, in assay [5], the GFP response, % of DMSO is 101% (inactive). In assay [6], this compound had a double positive events of 53.1%. Also, in assay [6], the vesicle binding response was 164% (inactive). Further, the inhibition in assay [7] is 12.8% (inactive); in [10], 0.54% (inactive); in assay [14], 9% (inactive). In addition, the superoxide response (% of plate) in assay [8] was 103% (inactive). Besides, the aptamer binding inhibition in assay [9] was 1% (inactive). Further, the response in [11] is 1.25% (inactive). The binding (% of control) in assay [12] was 96.5% (inactive). In addition, in assay [13], the efflux inhibition (fraction of control) was 0.52 (active). The differentiation response in [15] was -13.1% (inactive).
